Only a sample is shown.
aSyn 5UTR act – Activators via SNCA 5'UTR binding, MLPCN; actives 7.1% (n = 300,000); activity score, % (tested at 7.5 µM), hits read low; alpha-synuclein 5'UTR reporter, activators screen; in the data active means activity score below about -60%
An asterisk follows results filed as active.

SMILES | aSyn 5UTR act
COc1ccc(/C(C)=N/Nc2ccc(C(=O)O)cc2)c(OC)c1 | -140*
Cc1ccc(OCC(=O)N2CCOCC2)cc1C | -68*
COc1ccc(OC)c(-c2cc(C(=O)Nc3c(C)nn(Cc4ccccc4Cl)c3C)no2)c1 | 58
CCOC(=O)COc1cccc2c(=O)n(CC(=O)NCc3ccccc3)ccc12 | 57
O=C(c1ccccc1)c1ccc(Cn2cc(-c3ccccc3)nn2)cc1 | -135*
Cc1ccc(NC(=O)CN(C)S(=O)(=O)c2cccs2)cc1F | -64*
O=c1n(Cc2ccccc2Cl)nc2n1-c1ccccc1SC2 | -87*
O=c1c2oc3nc4c(cc3c2ncn1CCCc1ccccc1)CCCC4 | -105*
COc1ccc(-c2csc(NC(=O)c3ccoc3C)n2)cc1 | -124*
CCN(CC)c1ccc(Nc2nc(-c3cccnc3)cs2)cc1 | -210*
O=[N+]([O-])c1cc(/C=N/n2cnnc2)ccc1N1CCCC1 | 65
CC(/C=C/c1ccccc1)=N\Nc1nc(C)cc(C)n1 | -96*
COc1ccc2[nH]c(=O)c(CN(c3ccccc3OC)S(=O)(=O)c3ccccc3)cc2c1 | -69*
c1ccc(NC2=Nc3ccccc3CC2)cc1 | -179*
COCCn1c(C)cc(C(=O)COC(=O)c2n[nH]c3ccccc23)c1C | 81
COCc1c(C(C)C)nc(C(C)C)c(/C=C/[C@@H](O)C[C@@H](O)CC(=O)O)c1-c1ccc(F)cc1 | 115
Cc1ccc(C2CCN(C(=O)Nc3ccccc3)C2)cc1 (stereo not drawn) | -151*
Cn1c(=O)c(C(=O)Nc2ncccc2O)c(O)c2ccccc21 | -147*
CCc1ccc(NC(=S)Nc2cc(C(=O)O)ccc2N2CC3CC(C2)c2cccc(=O)n2C3)cc1 (stereo not drawn) | -114*
O=C(Nc1ccc(Br)cc1)Nc1ccccc1F | -232*
CN(C)S(=O)(=O)c1cccc(NC(=O)c2ccc3c(c2)OCCO3)c1 | -119*
Cc1nn(CCOc2ccccc2)c(=O)n1-c1c(F)cccc1F | -108*
Fc1ccc(COc2ccc(-c3nnco3)cc2)c(Cl)c1 | -96*
CN(C)S(=O)(=O)c1ccc(C(=O)NCCSc2ccccc2)cc1 | -115*
COc1ccc(NS(=O)(=O)c2cc(C)ccc2NC(=O)c2cc(C)oc2C)cc1 | 103
SMILES | aSyn 5UTR act
O=C(NCc1csc(-c2cccs2)n1)c1ccsc1 | -112*
Cc1ccc(C(=O)/C=C/Nc2cccc(O)c2)cc1 | -194*
CSc1nc(N(C)NC(=O)c2ccc(F)cc2)c2ccccc2n1 | 77
CCc1nc2c(c(=O)c3ccccc3n2C)c(=O)n1CCc1ccc(OC)cc1 | 74
COCC(=O)n1nc(-c2ccccc2)nc1NCc1ccc(N(C)C)cc1 | -83*
C(=C\c1ccco1)/C1=NN(c2ccccc2)C(c2ccco2)C1 (stereo not drawn) | -210*
Cc1cc(C)c2[nH]c(C(=O)Nc3ccc4c(c3)OCO4)cc2c1 | -66*
O=C(c1ccco1)n1nc(-c2ccc(Cl)cc2)nc1NCc1ccco1 | -176*
O=C(NCCS(=O)(=O)NCCc1ccccc1)c1ccc2c(c1)OCO2 | -120*
Cc1ccc2oc(-c3cccc(NC(=O)C4CCCO4)c3)nc2c1 (stereo not drawn) | -181*
CNC(=S)Nc1ccc(-c2nc3ccc(C)cc3s2)cc1 | -91*
O=C(CCl)N1c2ccccc2SCC1c1ccccc1 (stereo not drawn) | -64*
COCCCNC(=O)C(=O)Nc1ccc2c(c1)N(S(=O)(=O)c1cccs1)CCC2 | 57
c1ccc(NC2=Nc3ccccc3CS2)cc1 | -201*
O=C(Nc1cccc(O)c1)c1cnn2cccnc12 | -110*
O=C(c1cc(-c2ccco2)on1)N1CCCc2ccccc21 | -69*
COc1ccc(CCNC(=O)C2CC(c3ccccc3[N+](=O)[O-])=NO2)cc1 (stereo not drawn) | -95*
Cc1cccc2cc(C#N)c(SCc3nnc(-c4ccccc4[N+](=O)[O-])o3)nc12 | -87*
CN(C)CCN(C(=O)c1ccc(S(=O)(=O)N(C)c2ccccc2)cc1)c1nc2cc3c(cc2s1)OCCO3 | -64*
CCN(CC)CCCNC(=O)c1sc2nc(-c3ccc(F)cc3)cn2c1C | -108*
c1ccc(-n2ncc3c(NCc4ccco4)ncnc32)cc1 | -252*
Cc1ccc(-n2ncc3c(N4CCCC(C)C4)ncnc32)c(C)c1 (stereo not drawn) | -125*
COc1ccc(N(Cc2cc3ccccc3[nH]c2=O)S(=O)(=O)c2ccc(OC)cc2)cc1 | -64*
c1ccc(-c2nnc(N3CCOCC3)nc2-c2ccccc2)cc1 | -73*
Cc1cc(C)nc(N/N=C/c2cccc(Cl)c2)n1 | -93*
SMILES | aSyn 5UTR act
Cc1nc2cc3nc(C)sc3cc2s1 | -80*
COC(=O)c1ccc(N=NN2CCCCC2)cc1 | -102*
O=C1C(c2ccccc2)=[N+]([O-])c2ccccc21 | -94*
CCN(CC)c1ccc(/C=N/N2CCOCC2)c(O)c1 | -157*
C[C@@H]1OC(Nc2ccc(N=Nc3ccccc3)cc2)[C@H](O)[C@H](O)[C@H]1O (stereo partly drawn) | -88*
CCOC(=O)N/N=C/c1ccccc1F | -135*
CC(C)(C)c1ccc(C(=O)NCc2ccccc2)cc1 | -88*
COc1ccc(/C=C/C(=O)OCC(=O)c2ccc3c(c2)NC(=O)CO3)c(OC)c1 | 42
